These molecules were tested against thrombin (human, UniProt P00734) (assay: primary screen, binary call; higher = more effect of the substance). Conditions: 200 µM; call rule not given here.
Design: screenings were carried out in duplicate in one independent experiment
Method: Protease inhibitory assays were performed in transparent microtiter plates in a final volume of 200 µL with the use of chromogenic substrates. The reaction rates in the absence and in the presence of the inhibitor were measured; screenings were carried out in duplicate in one independent experiment and Ki values were determined in triplicate in two independent experiments.

Thrombin, inactive:
Cc1ccc(C)n1Cc1ccccc1Cl 0, Cc1cnc(C(F)(F)F)cn1 0, O=C1NC(=O)/C(=C\c2cccs2)N1 0, O=C(O)c1cccc(Nc2ncccn2)c1 0, Cc1cc(-c2ccccc2)n[nH]1 0, N#Cc1ccc2ncsc2c1 0, O=C(c1ccccc1)N1CCC(CO)CC1 0, O=C1NC(=O)C2(CCc3ccccc32)N1 (centres unmarked) 0, CCN(CC)c1cccc(C)c1 0, O=C1CCCc2occc21 0, CN(C)c1cc(CN)ccn1 0
